From PubChem BioAssay AID463173 (ICCB-Longwood Screening Facility, Harvard Medical School, 2010)
Screen size: about 52,000 compounds; about 1,700 (3.3%) were called active. The sample holds actives, similar compounds and a random draw of the others, so the mix is not that of the screen. Values without a mark were called inactive. Cut-off read from the data, not from the text of the source: active = survival mostly below about 52% (no sharp cut-off); inactive = mostly above about 56%.

system: Wild type; assay: growth inhibition of S. aureus wild type versus tarO mutant, primary screen, teichoic acid synthesis inhibitors, RN4220, OD600 (AID 463173); settings: S. aureus RN4220 wild type/DeltatarO growth, OD600, 18 h, active compounds read low, screened at 18.75 µg/mL (by protocol)

Q: Which survival does the source give for `Cc1cccc(CS(=O)(=O)CC2Nc3ccc(C(=O)NCc4ccccc4)cc3NC2=O)c1` (centres undefined) here?
A: 71%

Q: With `COc1cc2ccccc2cc1C(=O)Nc1cccc(-c2nc3cc(C)ccc3o2)c1C` as the compound, how does the survival read?
A: 75%

Q: `O=C(Cc1ccc(F)cc1)NCCc1csc(-c2cccc(F)c2)n1` was tested. Which survival did it give?
A: 69%

Q: Which survival does the source give for `Cc1cccc(OCC(=O)N(Cc2cccs2)c2ccc(Cl)cc2)c1C` here?
A: 79%

Q: For `CCN(CC)C(=O)Cn1c(=O)nc(-c2ccccc2F)c2cc(Cl)ccc21`, which survival is on record?
A: 73%

Q: With `Cc1ccc(-n2ncc3c(N(CC(C)C)CC(C)C)ncnc32)c(C)c1` as the compound, how does the survival read?
A: 71%

Q: `Cc1ccc(C2=NN(CC(=O)NCCN(CC(C)C)CC(C)C)C(=O)CC2)cc1` was tested. Which survival did it give?
A: 129%

Q: Which survival does the source give for `Cc1cc(OC(C)C(=O)Nc2c(C(=O)c3ccc(F)cc3)oc3ccccc23)ccc1Cl` (centres undefined) here?
A: 68%

Q: How did the survival turn out when `CCOC(=O)c1ccccc1NC(=O)Cn1c(=O)n(CCC(=O)N2CCc3ccccc3C2)c(=O)c2ccccc21` was run?
A: 88%

Q: For `Cc1ccc(Cn2ccnc2SCC(=O)Nc2nnc(C)s2)cc1`, which survival is on record?
A: 65%

Q: With `CCOC(=O)CN(Cc1ccccc1)C(C(=O)NC1CCCCC1)c1ccccc1` (centres undefined) as the compound, how does the survival read?
A: -2% (active)

Q: Which survival does the source give for `O=S(=O)(c1ccc(Br)cc1)c1nnn2c1nc(NCc1ccc3c(c1)OCO3)c1sccc12` here?
A: 90%

Q: With `Cc1nc(N2CCOCC2)c2c(C(=O)NCCc3ccccc3)c(C)oc2n1` as the compound, how does the survival read?
A: -3% (active)

Q: Which survival does the source give for `COc1ccc(-c2nnc(SCC(=O)Oc3cc(C)ccc3C)o2)cc1` here?
A: 86%

Q: Which survival does the source give for `CCCN1C(=O)c2ccccc2CC1(C)C(=O)NC1CCCCC1` (centres undefined) here?
A: 85%

Q: For `c1ccc(-n2nnnc2N2CCCC2)cc1`, which survival is on record?
A: 102%

Q: `CCOc1ccccc1CNC(=O)c1cc2oc3ccccc3c2n1CC` was tested. Which survival did it give?
A: 2% (active)

Q: How did the survival turn out when `CN1CCN(C(CNC(=O)c2ccc(F)cc2)c2ccc3c(c2)OCO3)CC1` (centres undefined) was run?
A: 70%

Q: Which survival does the source give for `C=Cc1ccc(CN2C(=O)N(c3cccc(Cl)c3)S(=O)(=O)c3ccccc32)cc1` here?
A: 57%

Q: How did the survival turn out when `COc1ccc(C)c2sc(N3CCN(C(=O)c4ccco4)CC3)nc12` was run?
A: -1% (active)

Q: With `CCc1ccc(CNC(=O)c2cc3c(s2)-c2ccccc2OC3)cc1` as the compound, how does the survival read?
A: 95%

Q: With `CCCc1cc(=O)oc2cc(C)c3c(-c4ccccc4)coc3c12` as the compound, how does the survival read?
A: 66%

Q: With `COc1ccc(C(=O)Nc2ccccc2-c2nc(-c3ccc(OC)cc3)no2)cc1` as the compound, how does the survival read?
A: 89%

Q: Which survival does the source give for `COc1ccc(CC(=O)NCCc2csc(-c3cccc(C)c3)n2)cc1` here?
A: 74%

Q: For `CCCOc1ccc(C2C(=O)N(C3CCCCCC3)CC(=O)N2CCC)cc1OC` (centres undefined), which survival is on record?
A: -6% (active)

Q: Which survival does the source give for `CN1CCN(C(c2ccccc2)c2sc3nc(-c4ccco4)nn3c2O)CC1` (centres undefined) here?
A: 59%

Q: `Cc1cccc(C)c1OCCn1c(C2CC(=O)N(Cc3ccc(F)cc3)C2)nc2ccccc21` (centres undefined) was tested. Which survival did it give?
A: -4% (active)

Q: With `CCc1ccccc1NC(=O)CC1NCCNC1=O` (centres undefined) as the compound, how does the survival read?
A: 87%

Q: `COc1ccc(C(=O)NCC(c2cccnc2)N2CCc3ccccc3C2)cc1OC` (centres undefined) was tested. Which survival did it give?
A: 93%

Q: With `Cc1ccc2c(c1)sc1nc(-c3cc4ccccc4oc3=O)cn12` as the compound, how does the survival read?
A: 76%

Q: `COc1ccc(CNc2nc(-c3ccc(OC)cc3)cc(C(F)(F)F)n2)cc1` was tested. Which survival did it give?
A: -5% (active)

Q: With `CC(=O)c1cccc(NC(=O)Cn2c(=O)c(CNc3ccc(C)cc3)cc3cc4c(cc32)OCCO4)c1` as the compound, how does the survival read?
A: 77%

Q: Which survival does the source give for `CCOc1ccccc1N(C)C(=O)Cn1cnc2onc(-c3ccc(F)cc3)c2c1=O` here?
A: 90%

Q: With `CCOc1ccc(-n2c(-c3ccc(OC)cc3)cc3c2CC(C)(C)CC3=O)cc1` as the compound, how does the survival read?
A: 41%

Q: With `CCN(CC)C(C)C(=O)Nc1c(C)cccc1C` (centres undefined) as the compound, how does the survival read?
A: 109%

Q: `CC(C)(C)c1ccc(Cn2c(=N)n(CC(O)c3ccco3)c3ccccc32)cc1` (centres undefined) was tested. Which survival did it give?
A: 53% (active)

Q: `COc1ccc(N2CCN(CCCNC(=O)Cn3c(-c4cccs4)cc4ccccc43)CC2)cc1` was tested. Which survival did it give?
A: 86%

Q: How did the survival turn out when `Cc1cc(OCC(O)CN2CCN(c3cccc(Cl)c3)CC2)ccc1Cl` (centres undefined) was run?
A: 0% (active)

Q: Which survival does the source give for `COc1cccc(/C=N/NC(=O)CSCc2ccccc2)c1O` here?
A: 108%

Q: For `O=c1c2ccccc2n(Cc2cccc(Cl)c2)c(=O)n1CCc1ccccc1`, which survival is on record?
A: 39% (active)

Q: How did the survival turn out when `Cc1nonc1C(=O)NCC(=O)O` was run?
A: 91%

Q: `CC1=C(C#N)c2nc(N)c(C#N)c(C)c2/C1=C\c1cccnc1` was tested. Which survival did it give?
A: 83%

Q: How did the survival turn out when `O=C(NCC12CC3CC(CC(C3)C1)C2)c1cc2nc(-c3ccccc3)cc(C(F)(F)F)n2n1` was run?
A: -12% (active)

Q: How did the survival turn out when `Cc1ccc(NC(=O)c2cc(S(=O)(=O)NC3CCCCCC3)ccc2F)cc1F` was run?
A: 79%

Q: With `COC(=O)c1c(NC(=O)COc2cc(C)c(Cl)c(C)c2)sc2c1CCCC2` as the compound, how does the survival read?
A: 140%

Q: Which survival does the source give for `CCC(O)c1nc2ccccc2n1Cc1cc(C)ccc1C` (centres undefined) here?
A: 99%

Q: How did the survival turn out when `CCOCCCN(Cc1ccco1)C(=O)c1cc2c(=O)[nH]c3ccc(C)cc3c2s1` was run?
A: 127%

Q: For `CCOC(=O)c1c(Oc2ccc(C(=O)OC)cc2)nnc(-c2ccccc2)c1-c1ccccc1`, which survival is on record?
A: 87%

Q: `COC(=O)CSc1nc(N)c(C#N)c(-c2ccccc2)c1C#N` was tested. Which survival did it give?
A: 112%

Q: With `COc1cc(C2c3c(oc4ccccc4c3=O)C(=O)N2c2nncs2)cc(OC)c1OC` (centres undefined) as the compound, how does the survival read?
A: 76%

Q: Which survival does the source give for `Cc1ccc(N2C(=O)SC(N(CC(=O)O)c3ccccc3)C2=O)cc1` (centres undefined) here?
A: 112%

Q: Which survival does the source give for `CCCOc1ccc(CC2C(=O)Nc3ccc(Br)cc32)cc1` (centres undefined) here?
A: -7% (active)

Q: For `CCC(Oc1ccccc1-c1nnc(-c2ccccc2)o1)C(=O)Nc1ccc(C(C)=O)cc1` (centres undefined), which survival is on record?
A: 118%

Q: For `Cc1cccc(OCc2nc(CC(=O)Nc3ccc(Cl)cc3)cs2)c1`, which survival is on record?
A: 92%

Q: Which survival does the source give for `CN1C(=O)Cc2cc(S(=O)(=O)CCC(=O)N3CCN(c4cccc(Cl)c4)CC3)ccc21` here?
A: 83%

Q: `COc1ccc(C)cc1Nc1c2c(nc3nc(-c4cccs4)nn13)CCCC2` was tested. Which survival did it give?
A: 63%

Q: With `Cc1ccc(C)n1-c1c(C(=O)NCCC(C)C)sc2ncccc12` as the compound, how does the survival read?
A: 79%

Q: For `Cc1cc(=O)n(Cc2ccccc2)c2c1c(C)nn2C`, which survival is on record?
A: -3% (active)

Q: For `Cc1ccc(-n2ncc(C(=O)NCc3cccs3)c2C2CCN(C(=O)OC(C)(C)C)CC2)cc1C`, which survival is on record?
A: 90%

Q: `Cc1ccccc1NC(=O)CSc1ncc2c(n1)-c1ccccc1N(C)S2(=O)=O` was tested. Which survival did it give?
A: 99%

Q: `CC1(C)NC(=O)N(CC(O)CN2C(=O)NC(C)(C)C2=O)C1=O` was tested. Which survival did it give?
A: 117%

Q: For `CCOC(=O)c1cnc2ccc(OCC)cc2c1Nc1cc(Cl)c(OC)cc1OC`, which survival is on record?
A: 60%

Q: `CCn1c(C(=O)NCc2ccc(C)cc2)cc2sc(Cl)cc21` was tested. Which survival did it give?
A: 78%

Q: How did the survival turn out when `CCC(CC)c1nn2c(=O)cc(COc3ccc(NC(=O)c4ccc(Cl)cc4)cc3)nc2s1` was run?
A: 86%

Q: How did the survival turn out when `Cc1ccc(C)c(N2CCN(C(c3ccc(F)cc3)c3nnc(-c4ccccc4)o3)CC2)c1` (centres undefined) was run?
A: 14% (active)

Q: Which survival does the source give for `Cc1oc(-c2ccc(Cl)cc2)nc1CN1CCCC(C(=O)NCCc2ccccc2)C1` (centres undefined) here?
A: 29%

Q: For `COc1cc(Cl)c(C)cc1NC(=O)CC(c1ccc(F)cc1)N1Cc2ccccc2C1=O` (centres undefined), which survival is on record?
A: -2% (active)

Q: Which survival does the source give for `Cc1ccc(-n2ncc3c(N(C)Cc4ccccc4)ncnc32)cc1` here?
A: 85%

Q: `CCCCN1CC(c2nc3ccccc3n2CCCCOc2c(C)cccc2C)CC1=O` (centres undefined) was tested. Which survival did it give?
A: 61%

Q: Which survival does the source give for `Cc1ccc(Cl)cc1-n1ncc2c(N3CCN(Cc4ccccc4)CC3)ncnc21` here?
A: 120%

Q: `COc1cccc(-n2c(SCC(=O)N3CCCCC3)nc3c([nH]c4ccccc43)c2=O)c1` was tested. Which survival did it give?
A: -3% (active)

Q: For `Cc1nc2ccn(Cc3ccco3)c(=O)c2cc1C(=O)NCc1ccc(Cl)cc1`, which survival is on record?
A: 60%

Q: Which survival does the source give for `O=C(NCCCN1CCCCCC1)c1ccc2c(c1)sc1nc(-c3ccccc3)cn12` here?
A: 38%

Q: `Cc1ccc(-c2cc(C(=O)Oc3ccc(C#N)cc3)no2)cc1` was tested. Which survival did it give?
A: 88%

Q: Which survival does the source give for `Cc1ccc(C(NC(=O)Cc2cccs2)C(=O)Nc2ccc(C(C)C)cc2)cc1` (centres undefined) here?
A: 82%

Q: `Cc1ccc(C(=O)N/C(=C/c2ccco2)C(=O)Nc2nccs2)cc1` was tested. Which survival did it give?
A: 81%

Q: With `COc1ccc(-c2nn3c(-c4ccc(C)cc4)nnc3c3ccccc23)cc1` as the compound, how does the survival read?
A: 70%

Q: How did the survival turn out when `Cc1ccc(-c2c(C(=O)NCCc3ccc(Cl)cc3)oc(=O)c3ccccc23)cc1` was run?
A: 57%

Q: Which survival does the source give for `O=C(Oc1ccc(Cl)cc1)c1cc(-c2ccc3c(c2)OCCO3)on1` here?
A: 108%

Q: How did the survival turn out when `Cc1ccc(Cn2cc(S(=O)(=O)c3cccc(Cl)c3)c(=O)c3cc(F)c(N4CCOCC4)cc32)cc1` was run?
A: 87%

Q: How did the survival turn out when `CCc1ccccc1N(C)C(=O)C1CCCN(c2ncnc3c2nc2n3CCCCC2)C1` (centres undefined) was run?
A: 75%

Q: Which survival does the source give for `CCOC(=O)c1[nH]c2ccccc2c1N=CN(C)C` here?
A: 104%

Q: How did the survival turn out when `COc1ccc(-c2nn3c(=O)cc(CN4CCN(C(=O)/C=C/c5ccccc5)CC4)nc3s2)cc1` was run?
A: 72%

Q: Which survival does the source give for `COc1cccc(C2C=C(c3ccccc3)Nc3c(C(=O)Nc4ccccc4)cnn32)c1OC` (centres undefined) here?
A: 64%

Q: `CCOC(=O)c1sc(NC(=O)c2c(-c3ccccc3)c(-c3ccccc3)nn(C)c2=O)nc1C` was tested. Which survival did it give?
A: 71%

Q: `NC(=O)CSc1nsc(SCC(N)=O)n1` was tested. Which survival did it give?
A: 109%

Q: Which survival does the source give for `c1ccc(-n2ncc3c(NC4CCCC4)ncnc32)cc1` here?
A: 121%

Q: Which survival does the source give for `O=C(NCC(c1cccnc1)N1CCc2ccccc2C1)C(=O)Nc1cccc(Cl)c1` (centres undefined) here?
A: 47%

Q: With `CC(C)(C)Sc1ccc(SC#N)s1` as the compound, how does the survival read?
A: 23% (active)

Q: With `Cc1ccc(-n2ncc(C(=O)NCc3ccccc3C)c2-n2cccc2)cc1` as the compound, how does the survival read?
A: 88%

Q: Which survival does the source give for `COc1ccc(CNS(=O)(=O)c2ccc(-c3cc(C(F)(F)F)on3)s2)cc1OC` here?
A: 133%

Q: `COc1ccc(NC(=O)c2cccn2-c2nnc(N3CCCCC3)s2)c(OC)c1` was tested. Which survival did it give?
A: 73%

Q: Which survival does the source give for `COC(=O)c1c(C)oc2c1cc(NS(=O)(=O)c1c(C)cc(C)cc1C)c1ccccc12` here?
A: 25% (active)

Q: `CC1CCN(C(=O)Cn2c(=O)oc3cc(S(=O)(=O)N4CCCCC4)ccc32)CC1` was tested. Which survival did it give?
A: 83%
